Measured values: PubChem BioAssay (Tox21)
Inconclusive results are not listed. The source made the active and inactive calls. Unless noted, calls follow the shape of the dose curve; as a rule, active = well fitted curve in the direction sought with a large enough effect in the repeat runs; inconclusive = weak or mixed curves; inactive = no such curve, though single readings can be large; an effect the other way counts as inactive or inconclusive. Positions of bridges follow the written chain, without caps; N, C: chain ends. Non-standard residues stand in square brackets, D forms with d. Residues, ends and D or L forms follow the SMILES beside them. hArg = N=C(N)NCCCC[C@H](N)C(=O)O; Mpa = O=C(O)CCS

Key:
[1] = qHTS assay for small molecules that induce genotoxicity in human embryonic kidney cells expressing luciferase-tagged ATAD5 (AID 651632); also: nearly all actives have a fitted effect of over 15% in size
In short: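 Luminescence read-out: after 16 hr compound exposure at 37C, ATAD5-luciferase HEK293T cells received Amplite, 30 min RT, then CCD imaging. A rise in signal marks genotoxic stress.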

[2] = qHTS assay for small molecule agonists of the p53 signaling pathway - cell viability (AID 651633; calls by dose curve;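 also: p53RE-bla HCT reporter cells with a stable beta-lactamase p53 reporter; series mostly up to about 83 µM; nearly all actives have a fitted effect of over 30% in size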)
In short: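 p53RE-bla cells, seeded at 4,000 per well and rested 5 h at 37 C/5% CO2, received compounds in DMSO for 16 h at 37 C. CellTiter-Glo was then added, and luminescence was read after 30 min at room temperature to gauge cytotoxicity.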

[3] = qHTS assay for small molecules that induce genotoxicity in human embryonic kidney cells expressing luciferase-tagged ATAD5 - cell viability (AID 651634; calls by dose curve; also: nearly all actives have a fitted effect of over 25% in size)
In short: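 HEK293T ATAD5-luc cells, 2,000/well; compound 15.5 hr, 37C/5% CO2; CellTiter-Fluor 30 min, 37C; fluorescence read.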

[4] = qHTS assay for small molecule disruptors of the mitochondrial membrane potential - cell viability (AID 720634; calls by dose curve;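 also: human HepG2 liver cancer cells; series mostly up to about 83 µM; nearly all actives have a fitted effect of over 20% in size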)
In short: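 Luminescence from CellTiter-Glo (ATP content) gave viability in HepG2 cells, read in the same wells as the MMP dye assay after 1 hr compound exposure at 37 C.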

[5] = qHTS assay for small molecule disruptors of the mitochondrial membrane potential (AID 720635)
In short: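 HepG2 cells (2,000/well) attached overnight at 37C, then took compound for 1 hr at 37C, 5% CO2. Mito-MPS dye was added for 30 min; fluorescence was read at 490/535 nm (monomers) and 540/590 nm (aggregates).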

[6] = qHTS assay to test for compound auto fluorescence at 590 nm (red) in HepG2 cells (AID 720674)
In short: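 Intrinsic compound fluorescence in the red window (Ex/Em 540/590 nm) is measured in attached HepG2 cells exposed for 1 hr, DMSO vehicle as baseline, benchmarked to Rose Bengal sodium.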

[7] = qHTS assay to test for compound auto fluorescence at 535 nm (green) in HepG2 cells (AID 720675)
[8] = qHTS assay to test for compound auto fluorescence at 460 nm (blue) in HEK293 cells (AID 720678)
In short: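 Blue-channel (Ex/Em 405/460 nm) intensity measured in HEK293 cultures after overnight compound exposure at 37C; signal expressed relative to triamterene. Cells plated 2,000 per well in 10% dialyzed FBS medium and allowed 4-5 hr to attach.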

[9] = qHTS assay to test for compound auto fluorescence at 590 nm (red) in HEK293 cells (AID 720679)
In short: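 Red-channel autofluorescence (Ex/Em 540/590 nm; Rose Bengal sodium reference) was measured after overnight 37C, 5% CO2 exposure of attached HEK293 cells, 2,000 per well in medium with 10% dialyzed FBS.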

[10] = qHTS assay to test for compound auto fluorescence at 535 nm (green) in HEK293 cells (AID 720680)
[11] = qHTS assay to test for compound auto fluorescence at 460 nm (blue) in HEK293 cell free culture (AID 720681)
In short: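 Test compounds were pinned into cell-free culture medium (DMEM with 10% FBS) and fluorescence was read directly at Ex/Em 405/460 nm. Signals were expressed as fluorescence equivalents of triamterene, with DMSO vehicle as control.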

[12] = qHTS assay to test for compound auto fluorescence at 535 nm (green) in HEK293 cell free culture (AID 720682)
In short: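 Green-label autofluorescence (485 nm excitation, 535 nm emission) measured on compound added to cell-free culture medium (DMEM, 10% FBS). Output is expressed relative to fluorescein.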

[13] = qHTS assay to test for compound auto fluorescence at 590 nm (red) in HEK293 cell free culture (AID 720683)
In short: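 Tox21 10K library compounds were pinned into cell-free DMEM with 10% FBS and fluorescence was read at excitation 540 nm. Activity is expressed as Rose Bengal sodium equivalency.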

[14] = qHTS assay to test for compound auto fluorescence at 590 nm (red) in HepG2 cell free culture (AID 720684)
In short: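 Readout: intrinsic compound fluorescence at 590 nm emission after 540 nm excitation, scaled to Rose Bengal sodium. Matrix was cell-free MEM with 10% FBS; DMSO vehicle wells served as control.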

[15] = qHTS assay to test for compound auto fluorescence at 460 nm (blue) in HepG2 cell free culture (AID 720685)
In short: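 Cell-free plates of MEM plus 10% FBS received 23 nL compound or DMSO vehicle; blue-channel (405/460 nm) intensity scored against triamterene as reference fluorophore.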

[16] = qHTS assay to test for compound auto fluorescence at 535 nm (green) in HepG2 cell free culture (AID 720686)
[17] = qHTS assay to test for compound auto fluorescence at 460 nm (blue) in HepG2 cells (AID 720687)
In short: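 Cells (2,000/well in MEM with 10% FBS) attached overnight at 37 C, then were exposed to compound or DMSO for 1 hr at 37 C, 5% CO2. Fluorescence read at Ex/Em 405/460 nm, expressed as triamterene-equivalent signal.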

[18] = molecular target: Glucocorticoid receptor (Homo sapiens) (UniProt P04150); assay: qHTS assay to identify small molecule agonists of the glucocorticoid receptor (GR) signaling pathway (AID 720691; active = well fitted activation curve with a large enough effect in the signal ratio in the repeat runs, not every such curve was filed as active; the % refers to the signal ratio)
Sequence of Glucocorticoid receptor (Homo sapiens) (P04150 whole entry, looked up): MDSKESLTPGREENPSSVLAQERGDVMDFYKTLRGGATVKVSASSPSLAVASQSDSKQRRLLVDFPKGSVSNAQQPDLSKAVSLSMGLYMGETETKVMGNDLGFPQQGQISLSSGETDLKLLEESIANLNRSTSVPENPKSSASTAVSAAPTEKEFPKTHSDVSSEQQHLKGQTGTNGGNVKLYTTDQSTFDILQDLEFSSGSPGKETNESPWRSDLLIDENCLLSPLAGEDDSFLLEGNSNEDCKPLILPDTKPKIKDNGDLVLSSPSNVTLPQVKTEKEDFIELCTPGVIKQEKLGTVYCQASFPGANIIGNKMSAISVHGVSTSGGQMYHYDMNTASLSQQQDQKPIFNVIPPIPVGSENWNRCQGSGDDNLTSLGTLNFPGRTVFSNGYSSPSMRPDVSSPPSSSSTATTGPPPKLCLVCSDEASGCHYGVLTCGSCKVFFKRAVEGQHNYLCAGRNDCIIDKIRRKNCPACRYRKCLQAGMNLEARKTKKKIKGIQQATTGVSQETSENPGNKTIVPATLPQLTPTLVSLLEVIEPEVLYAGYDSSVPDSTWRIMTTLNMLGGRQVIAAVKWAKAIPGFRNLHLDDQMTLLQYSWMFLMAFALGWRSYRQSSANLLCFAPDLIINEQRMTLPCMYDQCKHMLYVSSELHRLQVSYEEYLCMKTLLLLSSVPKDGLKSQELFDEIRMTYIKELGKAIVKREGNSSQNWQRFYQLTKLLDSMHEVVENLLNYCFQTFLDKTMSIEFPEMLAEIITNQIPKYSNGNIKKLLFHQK
In short: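 HeLa GR-bla reporter line; cells pre-incubated 4 h, compound in DMSO 18 h at 37 C; LiveBLAzer B/G FRET substrate 2 h RT; fluorescence intensity read-out.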

[19] = qHTS assay for small molecule agonists of the p53 signaling pathway (AID 651631; calls by dose curve; also: nearly all actives have a fitted effect of over 15% in size)
In short: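 HCT-116 cells carrying a beta-lactamase reporter under p53 response elements were dosed with compound for 16 h at 37 °C. LiveBLAzer B/G FRET substrate was then added for 2 h at room temperature, and fluorescence intensity was read to detect pathway agonism.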

[20] = molecular target: Glucocorticoid receptor (Homo sapiens) (UniProt P04150); assay: qHTS assay to identify small molecule antagonists of the glucocorticoid receptor (GR) signaling pathway (AID 720692; active = well fitted inhibition curve with a large enough effect in the signal ratio in the repeat runs, not every such curve was filed as active; the % refers to the signal ratio)
In short: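 Read-out: beta-lactamase FRET substrate fluorescence, 2 h at room temperature, in HeLa cells stably carrying a GRE-driven bla reporter. Compounds were co-incubated with 5 nM dexamethasone agonist (final) for 18 h at 37 C.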

Measured: Potency

CN(C)CCN(C)CCO
not listed: [19] | [20]
inactive: all other assays above

CCCSSCCC
not listed: [1] | [4] | [12]
inactive: all other assays above

CCCCCCCCCOC(=O)c1ccccc1C(=O)OCCCCCCCCC
not listed: [1] | [4] | [20]
inactive: all other assays above

O=C(O)CNC(=O)CNC(=O)CNC(=O)CSC(=O)c1ccccc1
not listed: [19]
inactive: all other assays above

O=C(O)[C@H](O)c1ccccc1
not listed: [1] | [3] | [18] | [20]
inactive: all other assays above

NC(=O)[C@@H]1CSSCCC(=O)N[C@@H](CCCCN=C(N)N)C(=O)NCC(=O)N[C@@H](CC(=O)O)C(=O)N[C@@H](Cc2c[nH]c3ccccc23)C(=O)N2CCC[C@H]2C(=O)N1 ([Mpa][hArg]GDWPC-NH2; disulfide 1-7)
not listed: [1]
inactive: all other assays above

CCCCSCCCC
not listed: [1]
inactive: all other assays above
